Screening results (PubChem BioAssay)
TGFb inhibitor: qHTS for Inhibitors of TGF-b | 410,000 tested, 1.2% active | HepG2 CAGA-GFP TGF-b/SMAD3 reporter, GFP fluorescence, 18 h; TGF-beta stimulated, 500 pg/mL final | Potency, µM (highest dose often 46.1 µM), for inactives: top-dose activity, negative = inhibition, usual class: inhibitors | AID 588855, 2011; note: % is set by controls: 0 for no effect and ±100 for the full control effect; nearly all actives have a fitted effect of over 65% in size
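HEPG2 CAGA-GFP, 1000 cells/well; 2 h settle, 37 C; cpd via pin tool; TGF-b 500 pg/mL final; 18 h, 37 C; GFP imaging ex488/em500-530; %Activity normalised to -TGF-b and +DMSO controls; CRC fit, curve class.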
S2 tox: Viability Counterscreen for Primary qHTS for Inhibitors of ATXN expression; S2 cells (HEK-293 line with an ATXN2-luciferase reporter) viability, CellTiter-Fluor protease fluorescence, 24 h; Potency, µM (top dose mostly 56.7 µM), most hits filed as cytotoxic; 400,000 tested, 0.49% active; note: nearly all actives have a fitted effect of over 40% in size
KB-V1 cytotox: qHTS assay for MDR1-selective chemotherapeutics: Primary screen using the drug-selected MDR subline cells KB-V1. 400,000 tested, 3.4% active. KB-V1 MDR cells viability, CellTiter-Glo, 72 h. Potency, µM (titrated, usually from 46.1 µM), hits mostly cytotoxic; note: % is set by controls: 0 for no effect and ±100 for the full control effect; nearly all actives have a fitted effect of over 60% in size
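Cells of the MDR subline KB-V1 are plated, dosed with compound at multiple concentrations, and incubated 72 h at 37 degrees C; CellTiter-Glo is then added and luminescence read after 10 min.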
HepG2 tox: qHTS for Inhibitors of TGF-b: Cytotox Counterscreen | Potency, µM (top dose mostly 46.1 µM), without a hit: top-dose activity change, negative = cytotoxicity, most hits filed as cytotoxic | HepG2 CAGA-GFP viability, ATP luminescence, 18 h | 410,000 tested, 0.76% active
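HepG2 CAGA-GFP cells (1000/well, DMEM with 1% FBS) received compound, then TGF-beta at 500 pg/mL final, and were incubated 18 hours at 37 degrees C. Viability was read by CellTiter-Glo luminescence. Media-only wells were set as complete cell-killing and DMSO as no toxicity.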
KB-3-1 cytotox: qHTS assay for MDR1-selective chemotherapeutics: Primary screen using the parental adenocarcinoma cell KB-3-1. KB-3-1 viability, CellTiter-Glo ATP luminescence, 72 h. Potency, µM (doses to about 46.1 µM), usual class: cytotoxic. 400,000 tested, 1.4% active; note: % is set by controls: 0 for no effect and ±100 for the full control effect; nearly all actives have a fitted effect of over 60% in size
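Luminescent ATP read-out (CellTiter-Glo) measures survival of drug-naive KB-3-1 cells after 72 h compound exposure at 37 °C. Titration series was screened from lowest to highest concentration, with DMSO vehicle plates as background controls.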
ATXN2 expr inh: Primary qHTS for Inhibitors of ATXN expression. HEK-293 ATXN2-luciferase reporter, luminescence, 24 h. Potency, µM (doses to about 57 µM), without a hit: at the top dose activity change, negative = inhibition, usual class: inhibitors. 360,000 tested, 0.72% active. AID 1745845, 2022; note: % is set by controls: 0 for no effect and ±100 for the full control effect; nearly all actives have a fitted effect of over 55% in size
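ATXN2-luciferase reporter cells (luciferase flanked by upstream and downstream ATXN2 gene portions) were treated 24 h at 37 °C with compounds at up to 57 uM. SteadyGlo luminescence gave expression; GF-AFC fluorescence gave viability.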
Starred values were filed as active, the others as inactive; [ ] = dose if it differs, or a comment. Most compounds without a hit are left out; they make up all but 5.9% or so of the library. Calls come from the whole dose curve; as a rule, active = well fitted curve in the direction sought with a large enough effect; inconclusive = small, poorly fitted or top-dose-only effect, or another doubt; inactive = no such curve, though single readings can be large; an effect the other way counts as inactive or inconclusive. Potency is the fitted concentration of half-maximal effect.

Cc1cccc2nc(-c3ccco3)c(Nc3ccccc3)n12 was read as TGFb inhibitor -15%, S2 tox inactive, KB-V1 cytotox inconclusive, HepG2 tox -10% and KB-3-1 cytotox inconclusive.
Oc1ccc(C[C@@H]2CNC(=S)N2CCCCC2CCCCC2)cc1 was read as TGFb inhibitor 13µM*, S2 tox inconclusive, KB-V1 cytotox inactive, HepG2 tox -107%, KB-3-1 cytotox inactive and ATXN2 expr inh -10%.
`CCc1nc(-c2cc(S(=O)(=O)N3CCN(c4ccc(F)cc4)CC3)ccc2OC)no1` gave TGFb inhibitor 2%, S2 tox inactive, KB-V1 cytotox inactive, HepG2 tox 1%, KB-3-1 cytotox inactive and ATXN2 expr inh 4%.
For CCNc1nc2c(c(=O)n(C)c(=O)n2C)n1CC(O)COc1ccccc1 (stereo not given) the results were TGFb inhibitor 16%, S2 tox inactive, KB-V1 cytotox 5.2µM*, HepG2 tox -11%, KB-3-1 cytotox inconclusive and ATXN2 expr inh -6%.
Cc1cccc2c1-c1sc(C(=O)NCCCN3CCCC(C)C3)cc1CO2 (stereo not given) was read as TGFb inhibitor inconclusive, S2 tox inconclusive, KB-V1 cytotox inactive, HepG2 tox -100%, KB-3-1 cytotox inactive and ATXN2 expr inh 35µM*.
Screening O=C(NCC(c1ccc2c(c1)OCO2)N1CCOCC1)c1cccc(Cl)c1 (stereo not given) returned TGFb inhibitor -7%, S2 tox inactive, KB-V1 cytotox inconclusive, HepG2 tox -9%, KB-3-1 cytotox inactive and ATXN2 expr inh -10%.
Screening CCc1ccc(-c2[nH]nc3nc(-c4ccc(OC)cc4)cc(C(=O)NCCc4ccc(OC)c(OC)c4)c23)cc1 returned TGFb inhibitor 10µM*, S2 tox inactive, KB-V1 cytotox inconclusive, HepG2 tox -62%, KB-3-1 cytotox inactive and ATXN2 expr inh inconclusive.
CN(C1CCc2c(c3ccccc3n2CC(=O)O)C1)S(=O)(=O)c1ccc(F)cc1 (stereo not given) was read as ATXN2 expr inh -9%.
CC(C)(C)c1ccc(CN2C3=NCCCN3c3ccccc32)cc1 was read as TGFb inhibitor inconclusive, S2 tox inconclusive, KB-V1 cytotox inconclusive, HepG2 tox 16µM*, KB-3-1 cytotox inconclusive and ATXN2 expr inh inconclusive.
Screening O=C(NC1CCCCC1)C(c1ccc(-c2ccccc2)cc1)n1c(=O)c(-c2ccco2)nc2ccccc21 (stereo not given) returned KB-V1 cytotox inactive and KB-3-1 cytotox inactive.
COc1ccc(CNCc2cn(-c3cccc(F)c3)nc2-c2ccc(C)o2)cc1 was read as TGFb inhibitor 13µM*, S2 tox inconclusive, KB-V1 cytotox inactive, HepG2 tox -102% and KB-3-1 cytotox inactive.
`CNc1nc(Cl)nc2c1ncn2-c1ccccc1` gave TGFb inhibitor -12%, S2 tox inactive, KB-V1 cytotox 6.5µM*, HepG2 tox -38%, KB-3-1 cytotox 15µM* and ATXN2 expr inh 0%.
For COc1cc(CN2c3ccc(Br)cc3C(=O)CS2(=O)=O)cc(OC)c1 the results were TGFb inhibitor 11µM*, KB-V1 cytotox inactive, HepG2 tox -59% and KB-3-1 cytotox inactive.
For O=C(c1cccc(S(=O)(=O)N2CCOCC2)c1)N1CCN(c2ccc(F)cc2)CC1 the results were TGFb inhibitor -27%, S2 tox inactive, KB-V1 cytotox inactive, HepG2 tox -6%, KB-3-1 cytotox inactive and ATXN2 expr inh 3%.
`CC1CC(C)C[N+](=C2C=C(N3CCCC3)CC(C)(C)C2)C1` (stereo not given) gave TGFb inhibitor inconclusive, S2 tox inconclusive, KB-V1 cytotox inactive, HepG2 tox -46%, KB-3-1 cytotox 5.8µM* and ATXN2 expr inh inconclusive.
CC(C)CC1C(=O)N(Cc2cn(CCC3OCCO3)nn2)CCS(=O)(=O)N1Cc1ccc(-c2ccccc2)cc1 (stereo not given) was read as TGFb inhibitor inconclusive, S2 tox inconclusive, KB-V1 cytotox 15µM*, HepG2 tox -44%, KB-3-1 cytotox inconclusive and ATXN2 expr inh inconclusive.
For OCCn1cc(-c2cnc3nnn(Cc4ccc5ncccc5c4)c3n2)cn1 the results were ATXN2 expr inh -11%.
`Cc1nc2c(oc3ccccc32)c(=O)o1` gave TGFb inhibitor -2%, S2 tox inactive, KB-V1 cytotox inactive, HepG2 tox -1%, KB-3-1 cytotox inactive and ATXN2 expr inh 70%.
`COc1ccccc1NC(=O)C(CC(C)C)NC(=O)C1CCCCC1` (stereo not given) gave TGFb inhibitor -23%, S2 tox inactive, KB-V1 cytotox 4.1µM*, HepG2 tox 8%, KB-3-1 cytotox inactive and ATXN2 expr inh -3%.
`Cc1cccc(NC(=S)N(CCN(C)C)Cc2cc3cc(C)cc(C)c3[nH]c2=O)c1` gave TGFb inhibitor 2%, S2 tox inactive, KB-V1 cytotox inactive, HepG2 tox -2%, KB-3-1 cytotox inactive and ATXN2 expr inh -18%.
Screening CCCCCc1cc(=O)oc2c(C(CCN(CC)CC)c3ccc(OC)cc3)c(OC)cc(OC)c12 (stereo not given) returned TGFb inhibitor inconclusive, S2 tox 32µM*, KB-V1 cytotox inconclusive, HepG2 tox -101%, KB-3-1 cytotox inconclusive and ATXN2 expr inh inconclusive.
`CC[C@@H]1CCC[C@@H](O)[C@@H](C)C(=O)O[C@H](C)[C@@H](C)C/C=C(C)/C(OC)=C\C(=O)N(C)C([C@@H](C)CC)C(=O)N(C)[C@@H](C(C)C)C(=O)N(C)[C@@H](COC)C(=O)N2CCC[C@H]2C(=O)N(C)[C@@H](C(C)C)C(=O)N2CCC[C@H]2C(=O)O1` (stereo not given in full) gave TGFb inhibitor inconclusive, S2 tox inconclusive, KB-V1 cytotox 1.8µM*, HepG2 tox -7%, KB-3-1 cytotox inconclusive and ATXN2 expr inh inconclusive.
